Test results as given in PubChem BioAssay (NCATS).
“And” between values parts separate entries of the source, which are not always exact repeats. Identical values can stand only once. Records with an inconclusive call do not appear. The source made the active and inactive calls. Unless noted, the call rests on the fitted dose curve.

How the values were obtained:
[1] = biological target: Cytochrome P450 1A2 (Homo sapiens) (UniProt P05177); test: p450-cyp1a2 (AID 410); further: potency means the concentration at half of the fitted maximal effect;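 on activity change, negative = inhibition: -100% = full effect of reference inhibitor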
Summary of the method: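 Human CYP1A2 (20nM) demethylated Luciferin-ME at its Km (100uM) in 100mM KPO4. After 10 min compound preincubation, NADPH regeneration ran the reaction 60 min at room temperature. Luciferin was read by luminescence, normalized to 57 uM furafylline.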

[2] = Stat Signaling Pathway (AID 446; active means well fitted curve in either direction with a large enough effect, not every such curve was filed as active;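 further: ME-180 cervical cancer cells given 40 pM IL-6 alongside compound; SIE-controlled beta-lactamase reporter measured as 460/530 nm FRET emission ratio; on the % scale 0 is the no-effect control and ±100 the full control effect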); conditions: ME-180 (cervical carcinoma) SIE beta-lactamase reporter, IL-6 stimulated, 5 h; at 38 µM (top of the series) unless noted
Summary of the method: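 IL-6/STAT signaling read in ME-180 cells via an SIE beta-lactamase reporter. Stimulus was 40 pM IL-6 (its AC50) for 5 hrs, so both activation and inhibition register.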

[3] = biological target: Glucocorticoid receptor (Homo sapiens) (UniProt P04150); test: GR-GFP Redistribution (AID 450;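 active means compounds whose dose series gives a full or clear partial fitted curve of increased nuclear translocation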; further: potency means the concentration at half of the fitted maximal effect); conditions: U2OS GR-GFP nuclear translocation, laser cytometry, 2 h
[4] = biological target: Glucocorticoid receptor (Homo sapiens) (UniProt P04150); test: GR-EFC Redistribution (AID 451); conditions: CHO-K1 GR-EFC translocation, beta-gal luminescence, 2 h; further: potency means the concentration at half of the fitted maximal effect
Summary of the method: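 CHO-K1 cells expressing nuclear EA and GR-ED fragments of b-gal; compounds titrated up to 46 uM final, 2 h at 37 C. GR nuclear translocation read as complemented b-gal luminescence after 1 h RT detection.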

[5] = biological target: Mitogen-activated protein kinase 10 (Mus musculus) (UniProt Q61831); test: JNK3 AlphaScreen Assay (AID 530; active means well fitted curve in either direction with a large enough effect, not every such curve was filed as active;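 further: kinase came from lysate of stimulated human HepG2 cells; signal reports phosphorylation of biotinylated GST-cJun 1-79 at Ser73 with 10 µM ATP; on the % scale 0 is the no-effect control and ±100 the full control effect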)
Summary of the method: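 qHTS format: compounds tested as titrations against IL-1beta/TNF-alpha-activated HepG2 lysate JNK3 with biotin-GST-cJun substrate and 10 uM ATP at room temperature. Loss of anti-phospho-cJun AlphaScreen signal indicates inhibition.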

[6] = biological target: 3',5'-cyclic-AMP phosphodiesterase 4B (Homo sapiens) (UniProt Q07343); test: qHTS Assay for Inhibitors of PDE-IV (AID 607; active means well fitted activation curve with a large enough effect in the main read-out, with a control signal flat, not every such curve was filed as active; further: potency means the concentration at half of the fitted maximal effect)
Summary of the method: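 Live HEK293 cells with a modified cyclic nucleotide-gated (CNG) channel report intracellular cAMP via membrane-potential dye fluorescence (ex 535/em 590 nm). Endogenous PDE-IV was targeted. Compounds were tested at up to 22.9 uM final; RO 20-1724 100 uM served as control.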

[7] = NFAT Signaling Pathway (AID 444; active means well fitted curve in either direction with a large enough effect, not every such curve was filed as active;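 further: carbachol stimulus at about its EC50 of 1 µM final; on the % scale 0 is the no-effect control and ±100 the full control effect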); conditions: Jurkat NFAT-bla M1, carbachol, beta-lactamase ratio, 5 h; at 38 µM (top of the series) unless noted
Summary of the method: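 Jurkat cells with NFAT-driven β-lactamase reporter and co-expressed M1 receptor, stimulated with carbachol (final 1 uM, ~EC50), compound titration, 5 h at 37 °C. CCF4 loaded 1 h at RT; 460/530 nm ratio gave %activity and AC50.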

[8] = Cell Viability - BJ (AID 421); conditions: BJ fibroblast viability, qHTS;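 further: potency means the concentration at half of the fitted maximal effect; cells exposed to compound for 40 hours at 37 °C before readout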
Summary of the method: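 Quantitative HTS: ATP depletion in BJ cells after 40 hr compound exposure in complete culture medium, detected with CellTiter-Glo; AC50 from standard Hill fits.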

[9] = Cell Viability - Jurkat (AID 426;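 active means dose-dependent loss of cell ATP signal giving a full or clear fitted curve, ranked by lower potency value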; further: potency means the concentration at half of the fitted maximal effect); conditions: qHTS
Summary of the method: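 Jurkat (clone E6-1, human T-cell leukemia) cells, 5000/well in complete medium, were exposed to compound for 40 hr at 37 °C. Viability was read as intracellular ATP by CellTiter-Glo luminescence; AC50 came from Hill fits of concentration-response data.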

[10] = Cell Viability - HepG2 (AID 433); conditions: qHTS;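 further: potency means the concentration at half of the fitted maximal effect; potency for ATP loss meaning cytotoxicity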
Summary of the method: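 HepG2 hepatocellular carcinoma cells (1500/well) were treated with compounds for 40 h at 37 °C in complete medium; intracellular ATP was read by CellTiter-Glo luminescence. Data were normalized to DMSO and 100 uM tamoxifen, and AC50 came from Hill fits.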

[11] = Cell Viability - MRC5 (AID 434); conditions: MRC5 lung fibroblast viability, qHTS;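 further: potency means the concentration at half of the fitted maximal effect; potency reflects cytotoxicity seen as loss of intracellular ATP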
Summary of the method: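 MRC5 normal human lung fibroblasts, 1500 cells/well, exposed to compound for 40 hr at 37 C. Cellular ATP was read by CellTiter-Glo luminescence; data normalized to DMSO and 100 uM tamoxifen, with AC50 from Hill fits.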

[12] = Cell Viability - N2a (AID 540; active means well fitted curve in the direction sought with a large enough effect; an effect the other way counts as inactive or inconclusive; further: nearly all actives have a fitted effect of over 45% in size; further: potency means the concentration at half of the fitted maximal effect;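 on activity change, negative = cytotoxicity: plate controls were DMSO alone for no effect and tamoxifen control for full effect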); conditions: N2a mouse neuroblastoma cell viability; activity change, negative = cytotoxicity: at 92.2 µM (top of the series)
Summary of the method: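 Mouse neuroblastoma N2a cells (1500/well) were preincubated 5 hr at 37 °C, then exposed to compounds for 40 hr at 37 °C in complete medium. Viability was read as intracellular ATP by CellTiter-Glo luminescence; AC50 from Hill fits.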

[13] = Cell Viability - NIH 3T3 (AID 541; active means well fitted curve in the direction sought with a large enough effect; an effect the other way counts as inactive or inconclusive; further: nearly all actives have a fitted effect of over 25% in size; further: potency means the concentration at half of the fitted maximal effect;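 on activity change, negative = cytotoxicity: plate controls were DMSO alone for no effect and tamoxifen positive control for full effect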); conditions: NIH 3T3 cell viability, qHTS; activity change, negative = cytotoxicity: at 92.2 µM (top of the series)
Summary of the method: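 NIH 3T3 mouse embryo fibroblasts (1000 cells/well) were plated in complete medium and treated with compound for 40 hr at 37 °C. Viability was read as intracellular ATP by CellTiter-Glo luminescence; AC50 values came from Hill-equation fits of concentration-response data.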

[14] = Cell Viability - HUV-EC-C (AID 542; active means well fitted curve in the direction sought with a large enough effect; an effect the other way counts as inactive or inconclusive; further: nearly all actives have a fitted effect of over 35% in size; further: potency means the concentration at half of the fitted maximal effect; on activity change, negative = cytotoxicity: on the % scale 0 is the no-effect control and ±100 the full control effect)
Summary of the method: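 HUV-EC-C normal human vascular endothelial cells, 1000 cells/well, pre-incubated 5 hr at 37 °C, then exposed to compounds for 40 hr at 37 °C in complete medium. Viability measured as intracellular ATP by CellTiter-Glo luminescence; AC50 from Hill fits.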

[15] = Cell Viability - H-4-II-E (AID 543; active means well fitted curve in the direction sought with a large enough effect; an effect the other way counts as inactive or inconclusive; further: nearly all actives have a fitted effect of over 35% in size; further: potency means the concentration at half of the fitted maximal effect)
Summary of the method: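 Rat hepatoma H-4-II-E cells (1500/well) were plated, incubated 5 hr at 37 °C, then exposed to compounds for 40 hr at 37 °C. Cellular ATP was read by CellTiter-Glo luminescence; AC50 came from Hill-equation fits of concentration-response data.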

[16] = Cell Viability - SH-SY5Y (AID 544; active means well fitted curve in the direction sought with a large enough effect; an effect the other way counts as inactive or inconclusive; further: nearly all actives have a fitted effect of over 55% in size; further: potency means the concentration at half of the fitted maximal effect)
Summary of the method: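 Human neuroblastoma SH-SY5Y cells (1500/well) in complete medium were exposed to compounds for 40 hr at 37 °C; intracellular ATP was then quantified by CellTiter-Glo luminescence after 20 min at room temperature. AC50 came from Hill-equation concentration-response fits.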

[17] = Cell Viability - Renal Proximal Tubule (AID 545; active means well fitted curve in the direction sought with a large enough effect; an effect the other way counts as inactive or inconclusive; further: nearly all actives have a fitted effect of over 40% in size; further: potency means the concentration at half of the fitted maximal effect;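 on activity change, negative = cytotoxicity: 0% = DMSO only and -100% = 100 µM tamoxifen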); conditions: renal proximal tubule cells viability; activity change, negative = cytotoxicity: at 91.7 µM (top of the series)
Summary of the method: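 Primary rat renal proximal tubule cells (1000/well) were treated with compounds for 40 hr at 37 °C in complete medium. Intracellular ATP was measured by CellTiter-Glo luminescence, and AC50 values came from Hill-equation fits of concentration-response data.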

[18] = Cell Viability - Mesenchymal (AID 546; active means well fitted curve in the direction sought with a large enough effect; an effect the other way counts as inactive or inconclusive;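 further: cells exposed to compound for 40 hours before reading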; further: potency means the concentration at half of the fitted maximal effect;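 on activity change, negative = cytotoxicity: 0% = DMSO only and -100% = 100 µM tamoxifen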)
Summary of the method: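 Human kidney mesenchymal cells from normal renal glomeruli, 1000 cells/well, rested 5 hr at 37 °C, then treated 40 hr at 37 °C in complete medium. Cellular ATP read by CellTiter-Glo luminescence; AC50 from Hill-equation fits.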

Glucocorticoid receptor (Homo sapiens), sequence (P04150 whole entry, looked up, the tested form may be a part): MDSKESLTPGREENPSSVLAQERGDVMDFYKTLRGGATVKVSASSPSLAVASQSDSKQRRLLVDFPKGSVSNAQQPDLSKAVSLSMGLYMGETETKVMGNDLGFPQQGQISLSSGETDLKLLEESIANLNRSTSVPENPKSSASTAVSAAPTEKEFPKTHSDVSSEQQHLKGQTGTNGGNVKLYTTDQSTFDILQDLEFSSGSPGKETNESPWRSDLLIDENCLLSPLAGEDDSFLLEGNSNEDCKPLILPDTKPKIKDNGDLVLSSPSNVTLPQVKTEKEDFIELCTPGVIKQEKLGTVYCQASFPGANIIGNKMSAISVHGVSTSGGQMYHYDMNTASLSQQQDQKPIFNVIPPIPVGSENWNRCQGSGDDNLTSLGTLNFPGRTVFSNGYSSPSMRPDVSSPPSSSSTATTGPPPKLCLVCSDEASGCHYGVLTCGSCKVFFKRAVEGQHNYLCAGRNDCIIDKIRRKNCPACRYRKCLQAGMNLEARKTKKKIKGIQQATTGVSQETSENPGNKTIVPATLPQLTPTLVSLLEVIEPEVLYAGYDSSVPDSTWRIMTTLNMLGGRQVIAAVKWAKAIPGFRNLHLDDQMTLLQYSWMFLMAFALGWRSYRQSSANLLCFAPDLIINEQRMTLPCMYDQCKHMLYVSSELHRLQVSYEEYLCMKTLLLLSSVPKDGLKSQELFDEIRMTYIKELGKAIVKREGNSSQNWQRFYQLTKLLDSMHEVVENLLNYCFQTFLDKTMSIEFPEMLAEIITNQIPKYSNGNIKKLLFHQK
3',5'-cyclic-AMP phosphodiesterase 4B (Homo sapiens), sequence (Q07343 whole entry, looked up): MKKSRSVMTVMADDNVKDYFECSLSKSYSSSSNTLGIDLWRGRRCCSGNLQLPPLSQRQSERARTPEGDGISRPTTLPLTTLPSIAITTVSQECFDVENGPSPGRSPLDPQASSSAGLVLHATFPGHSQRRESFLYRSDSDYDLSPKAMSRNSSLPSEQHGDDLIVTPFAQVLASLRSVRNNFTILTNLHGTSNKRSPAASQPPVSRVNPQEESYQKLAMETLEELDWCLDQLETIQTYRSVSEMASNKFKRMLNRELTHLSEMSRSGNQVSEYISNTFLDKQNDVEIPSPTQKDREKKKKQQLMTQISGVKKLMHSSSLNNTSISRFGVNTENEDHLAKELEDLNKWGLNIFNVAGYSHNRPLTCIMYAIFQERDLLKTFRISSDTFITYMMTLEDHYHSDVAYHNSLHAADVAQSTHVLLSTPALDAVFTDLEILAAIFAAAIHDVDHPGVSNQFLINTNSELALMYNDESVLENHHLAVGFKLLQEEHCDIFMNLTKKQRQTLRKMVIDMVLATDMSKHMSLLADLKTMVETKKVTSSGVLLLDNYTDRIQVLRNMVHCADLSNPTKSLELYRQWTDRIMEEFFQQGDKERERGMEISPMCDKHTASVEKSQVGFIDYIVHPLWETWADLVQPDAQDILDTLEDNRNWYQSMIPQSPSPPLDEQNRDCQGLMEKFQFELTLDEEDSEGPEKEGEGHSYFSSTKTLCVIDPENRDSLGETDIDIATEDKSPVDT
Cytochrome P450 1A2 (Homo sapiens), sequence (P05177 whole entry, looked up): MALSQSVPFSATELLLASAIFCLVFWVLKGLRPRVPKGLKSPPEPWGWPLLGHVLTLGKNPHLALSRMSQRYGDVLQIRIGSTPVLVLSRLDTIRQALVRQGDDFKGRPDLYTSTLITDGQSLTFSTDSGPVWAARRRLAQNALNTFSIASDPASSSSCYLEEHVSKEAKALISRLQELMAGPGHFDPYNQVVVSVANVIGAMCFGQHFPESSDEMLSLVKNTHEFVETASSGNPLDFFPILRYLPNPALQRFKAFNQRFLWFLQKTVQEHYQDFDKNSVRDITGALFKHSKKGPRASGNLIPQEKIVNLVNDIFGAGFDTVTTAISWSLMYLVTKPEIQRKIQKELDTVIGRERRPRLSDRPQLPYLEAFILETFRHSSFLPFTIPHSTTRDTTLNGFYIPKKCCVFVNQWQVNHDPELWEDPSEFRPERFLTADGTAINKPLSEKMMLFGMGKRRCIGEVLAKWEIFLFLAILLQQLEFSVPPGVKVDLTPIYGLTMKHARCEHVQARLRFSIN

Cc1c2ccncc2c(C)c2c1[nH]c1ccccc12
inactive: Potency [3] > 46 µM and > 20.6 µM | Potency [4] > 46 µM and > 20.6 µM | outcome [5] | Potency [6]
active: Potency [1] 79.4 nM and 20 nM | activity, negative = inhibition [2] 128% [activator] [at 17.2 µM] and 142% [activator] [at 17.2 µM]

O=[N+]([O-])c1ccc2nc(N3CCNCC3)ccc2c1
active: Potency [1] 2 µM
inactive: activity change, negative = inhibition [7] 4.11% | Potency [3] > 46 µM | Potency [4] > 46 µM | Potency [6]

S=C=S
inactive: Potency [8] > 92 µM | Potency [9] > 92 µM | Potency [10] > 92 µM | Potency [11] > 92 µM | outcome [5] | Potency [12] | Potency [13] | Potency [14] | Potency [15] | Potency [16] | Potency [17] | Potency [18]

CCN(CCCl)Cc1ccccc1Br
inactive: activity change, negative = inhibition [7] -24.5% | Potency [3] > 46 µM | Potency [4] > 46 µM | Potency [6]
active: Potency [1] 15.8 µM

ClC=C(Cl)Cl
inactive: Potency [8] > 92 µM | Potency [9] > 92 µM | Potency [10] > 92 µM | Potency [11] > 92 µM | outcome [5] | Potency [12] | Potency [13] | Potency [14] | Potency [15] | Potency [16] | Potency [17] | Potency [18]

O=S1(=O)N(CCN2CC=C(c3c[nH]c4cc(F)ccc34)CC2)c2cccc3c2N1CCC3
inactive: activity change, negative = inhibition [7] -17.5% | Potency [3] > 46 µM | Potency [4] > 46 µM | outcome [5] | Potency [6]
active: Potency [1] 3.98 µM

CCCN(CCC)[C@H]1CCc2c(F)ccc(O)c2C1
inactive: Potency [3] > 46 µM | Potency [4] > 46 µM | outcome [5] | Potency [6]
active: Potency [1] 12.6 µM and 25.1 µM

NCCc1c[nH]c2ccc(C(N)=O)cc12
active: Potency [1] 6.31 µM and 1.26 µM
inactive: activity change, negative = inhibition [7] 4.42% | Potency [3] > 46 µM | Potency [4] > 46 µM | Potency [6]

O=[N+]([O-])c1cc(O)c(O)c([N+](=O)[O-])c1
inactive: Potency [1] | activity change, negative = inhibition [7] 3.02% | Potency [3] > 46 µM | Potency [4] > 46 µM | outcome [5] | Potency [6]

Cc1sc2ccccc2c1CC1=NCCN1
active: Potency [1] 2.51 µM
inactive: activity change, negative = inhibition [7] -16.3% | Potency [3] > 46 µM | Potency [4] > 46 µM | outcome [5] | Potency [6]

C[N+]1(C)CCN(c2ccccc2)CC1
inactive: Potency [1] | Potency [3] > 46 µM and > 20.6 µM | Potency [4] > 46 µM | outcome [5] | Potency [6]

O=C1C2CC=CCC2C(=O)N1SC(Cl)(Cl)Cl (stereo unspecified)
inactive: outcome [5]
active: Potency [8] 54.5 µM and 21.4 µM | Potency [9] 4.24 µM and 4.76 µM | Potency [10] 40.6 µM and 37.9 µM | Potency [11] 24.9 µM and 14.7 µM | Potency [12] 20 µM and 10 µM | Potency [13] 5.01 µM and 2 µM | Potency [14] 50.1 µM and 25.1 µM | Potency [15] 7.94 µM and 6.31 µM | Potency [16] 2 µM and 1 µM | Potency [17] 3.98 µM and 3.16 µM | Potency [18] 25.1 µM and 20 µM

CN(N=O)c1ccc(O)c(O)c1
inactive: Potency [1] | activity change, negative = inhibition [7] 0.97% | Potency [3] > 46 µM | Potency [4] > 46 µM | Potency [6]

CC(C)CCON=O
inactive: Potency [8] > 92 µM | Potency [9] > 92 µM | Potency [10] > 92 µM | Potency [11] > 92 µM | outcome [5] | Potency [12] | Potency [13] | Potency [14] | Potency [15] | Potency [16] | Potency [17] | Potency [18]

N#CCCN
inactive: Potency [1] | activity change, negative = inhibition [7] 7.43% | Potency [3] > 46 µM | Potency [4] > 46 µM | Potency [6]

CCCn1c(=O)c2[nH]c(C3CCCC3)nc2n(CCCOC(=O)c2ccc(S(=O)(=O)F)cc2)c1=O
active: Potency [6] 1.26 µM
inactive: Potency [1] | activity change, negative = inhibition [7] -34.5% | Potency [3] > 46 µM | Potency [4] > 46 µM

CCC1(C)CC(=O)NC(=O)C1
inactive: Potency [1] | activity change, negative = inhibition [7] -6.48% [at 17.2 µM] | Potency [3] > 20.6 µM | Potency [4] > 20.6 µM | outcome [5] | Potency [6]

c1ccc2cc(CC3=NCCN3)ccc2c1
inactive: Potency [1] | activity change, negative = inhibition [7] -0.608% | outcome [5] | Potency [6]

Clc1cc(I)cc(Cl)c1NC1=NCCN1
active: Potency [1] 15.8 µM
inactive: activity change, negative = inhibition [7] -4.12% | Potency [3] > 46 µM | Potency [4] > 46 µM | Potency [6]

C[N+]1(C)[C@@H]2CC[C@H]1CC(OC(=O)c1c[nH]c3ccccc13)C2 (stereo partly specified)
inactive: Potency [1] | Potency [3] > 46 µM | Potency [4] > 46 µM | outcome [5] | Potency [6]

O=c1c2ccccc2[se]n1-c1ccccc1
active: Potency [1] 3.98 µM and 794 nM
inactive: Potency [3] > 46 µM and > 20.6 µM | Potency [4] > 46 µM and > 20.6 µM | Potency [6]

CN1CCc2cc(O)cc3c2[C@H]1Cc1ccc(O)c(O)c1-3
inactive: activity change, negative = inhibition [7] -24.8% | Potency [3] > 46 µM | Potency [4] > 46 µM | Potency [6]
active: Potency [1] 12.6 µM
